This passage reports Percent Effect results from ChEMBL document CHEMBL3988442, “University of Dundee, Small-Polar-MMV Screening Library” (2021).

Molecules are shown by their SMILES.

The target of the test is T1, Arginase-2, mitochondrial (Homo sapiens) (UniProt P78540).
T1 sequence (whole entry): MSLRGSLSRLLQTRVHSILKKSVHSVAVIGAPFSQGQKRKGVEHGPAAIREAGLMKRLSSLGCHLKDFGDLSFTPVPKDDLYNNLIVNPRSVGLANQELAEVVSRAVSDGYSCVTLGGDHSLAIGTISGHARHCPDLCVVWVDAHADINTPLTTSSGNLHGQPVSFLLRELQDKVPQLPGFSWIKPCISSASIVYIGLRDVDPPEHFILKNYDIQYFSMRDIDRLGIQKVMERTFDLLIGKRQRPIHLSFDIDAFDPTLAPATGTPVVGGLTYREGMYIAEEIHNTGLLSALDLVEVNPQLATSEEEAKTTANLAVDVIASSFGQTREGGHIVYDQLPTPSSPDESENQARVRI
As to the kind of experiment: in vitro enzyme assay to detect the production of urea directly proportional to the activity of Arginase II. Format: functional. Also on record: scale not given: in the data most compounds retested in dose-response had high values. Conditions: 33.3 µM.
As to `CCc1cnc(CN(C(C)=O)C2CCN(CCc3cnn(C)c3)C2)o1` (stereo not given), the Percent Effect is 2.16%.

`CC(C)c1nnc2n1CC(CNCc1ccncc1)CC2` (stereo not given): the Percent Effect turned out to be 2.21%.

Regarding `O=S(=O)(Cc1ccccc1F)NCCN1CCOCC1`, the Percent Effect was -1.04%.

As to `COc1cc(C(=O)N2CCC(c3n[nH]c(C4CC4)n3)CC2)ccc1C`, the Percent Effect stood at 2.37%.

As to `CC(C)(C)C(=O)NS(=O)(=O)c1ccc(C#N)cc1C(F)(F)F`, the Percent Effect was 2.81%.

Take `O=C(N1CCCO1)[C@@]12CCO[C@@H]1CCN(C1CCCCC1)C2`: the Percent Effect was -50.7%.

`O=C(c1ccccc1-n1cccn1)N1CCCN(c2cccnn2)CC1`: the Percent Effect is 1.05%.

Consider `Cc1cc(C)n(CC2CCCN2C(=O)c2cnn(C)c2C2CC2)n1` (stereo not given), for which the Percent Effect is -0.554%.

`CCC(C)(NCC(=O)Nc1nc(C)cs1)c1nc(C)cs1` (stereo not given): the Percent Effect is -2.73%.

As to `CCOc1nnc(CN2CCC(N(C)Cc3noc(C)n3)C2)s1` (stereo not given), the Percent Effect was 5.04%.

Turning to `Cc1ccc(=O)n(CC2(O)CCN(Cc3cnc(C)nc3)CC2)n1`, the Percent Effect was -3.48%.

On to `O=C(Cn1c(=O)n(Cc2ccco2)c2ncccc21)Nc1ccccn1`, for which the Percent Effect is -4.41%.

Consider `COc1cccc(N2CCN(CC(O)c3cc(C)sc3C)CC2)c1` (stereo not given), for which the Percent Effect was -2.55%.

In the case of `CCOCC(=O)NC1(c2cccc(Br)c2)CC1`, the Percent Effect is -2.38%.

Turning to `CCc1noc(C(C)N(C)CC(=O)Nc2ccc(C)cc2)n1` (stereo not given), the Percent Effect is -0.455%.

For the compound `CCn1cnnc1CNC(=O)c1cc(Cl)ccc1OC`, the Percent Effect is 3.66%.

Consider `CCc1nc(CNC(=O)Nc2ccc(C(=O)NC)cc2C)cs1`, for which the Percent Effect is 6.25%.

Take `O=C(CCc1cccs1)N1CCC(Nc2cccnn2)CC1`: the Percent Effect worked out at 1.8%.

In the case of `COCC(=O)N1CCCC1c1cc(Nc2nnc(C)s2)nc(C)n1` (stereo not given), the Percent Effect is -3.96%.

Consider `CCn1ccnc1CN1C[C@@H](CN2CCCC2)[C@@H](CO)C1`, for which the Percent Effect is -1.91%.
